In PubChem BioAssay (Tox21):
Results filed as inconclusive are left out. Where a call stands in place of a potency, no number is given. Calls of active or inactive are those of the source. Calls come from the whole dose curve; as a rule, active = well fitted inhibition curve with a large enough effect in the signal ratio in the repeat runs (not every such curve was filed as active); inconclusive = weak or mixed curves, or effect the other way; inactive = no such curve, though single readings can be large or run the other way; the % refers to the signal ratio.

Molecular target: Estrogen receptor beta (Homo sapiens) (UniProt Q92731)
Test: qHTS assay to identify small molecule antagonists of the estrogen receptor beta (ER-beta) signaling pathway (AID 1259378)
Conditions: ER-beta-UAS-bla HEK293T, beta-lactamase FRET ratio, 16 h; series mostly up to 92.4 µM
Source text: National Center for Advancing Translational Sciences [NCATS]
NIH Chemical Genomics Center [NCGC]
U.S. Environmental Protection Agency [EPA]
National Institutes of Environmental Health Sciences [NIEHS]
National Toxicology Program [NTP]
U.S. Food and Drug Administration [FDA]
Estrogen receptor (ER), a nuclear hormone receptor, plays an important role in development, metabolic homeostasis and reproduction. Two subtypes of ER, ER-alpha and ER-beta, have similar expression patterns with some uniqueness in both types. Endocrine disrupting chemicals (EDCs) and their interactions with steroid hormone receptors like ER causes disruption of normal endocrine function. To identify the compounds that inhibit ER signaling, an ER-beta-UAS-bla GripTite cell line (Life Technologies, Madison, WI, USA) containing a beta-lactamase reporter gene under the control of an UAS response element was used to screen Tox21 10K compound library.
Tox21 Assay Protocol Summary:
ER-beta-UAS-bla HEK293T cells were dispensed at 2,000 cells/4 uL of assay medium containing 2% charcoal stripped FBS per well into black wall/clear-bottom 1536-well plates using a Multidrop Combi (ThermoFisher Scientific, Waltham, MA) dispenser. After the assay plates were incubated at a 37C and 5% CO2 for 6 hr, 23 nL of compounds dissolved in DMSO, positive controls or DMSO only was transferred to the assay plate by a Pintool station (Kalypsys, San Diego, CA), followed by addition of 1 uL (1nM as final concentration) of 17-beta-estradiol (E2) in assay medium using a BioRAPTR FRD (Flying Reagent Dispenser, Aurora Discovery, San Diego, CA). The plates were incubated at 37C and 5% CO2 for 16 hr. Then 1 uL of LiveBLAzerTM B/G FRET substrate was added using a Flying Reagent Dispenser, the plates were incubated at room temperature for 2 hours, and fluorescence intensity was measured by an Envision plate reader (PerkinElmer, Shelton, CT).
Potency is the fitted concentration of half-maximal effect.

Estrogen receptor beta (Homo sapiens), sequence (Q92731 whole entry, looked up): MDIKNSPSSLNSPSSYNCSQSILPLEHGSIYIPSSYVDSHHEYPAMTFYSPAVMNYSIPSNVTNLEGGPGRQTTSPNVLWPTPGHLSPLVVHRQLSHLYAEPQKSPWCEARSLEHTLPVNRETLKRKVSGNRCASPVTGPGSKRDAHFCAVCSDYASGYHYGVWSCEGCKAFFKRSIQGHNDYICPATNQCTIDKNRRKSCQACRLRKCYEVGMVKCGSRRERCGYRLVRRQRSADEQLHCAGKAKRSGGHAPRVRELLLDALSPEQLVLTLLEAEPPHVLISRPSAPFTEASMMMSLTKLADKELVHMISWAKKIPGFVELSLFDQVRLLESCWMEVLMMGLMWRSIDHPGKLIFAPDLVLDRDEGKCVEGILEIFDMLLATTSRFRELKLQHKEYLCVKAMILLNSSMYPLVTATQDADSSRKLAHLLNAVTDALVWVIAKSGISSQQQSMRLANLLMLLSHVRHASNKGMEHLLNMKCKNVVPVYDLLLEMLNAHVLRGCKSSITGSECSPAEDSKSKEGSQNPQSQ

Row | SMILES | Potency
1 | CN(C)CCN1C(=O)c2ccccc2N(C)c2ccccc21 | inactive
2 | CO[C@]1(NC(=O)CSC(F)F)C(=O)N2C(C(=O)O)=C(CSc3nnnn3CCO)CO[C@H]21 | inactive
3 | CCCCC(CC)CN (stereo not given) | inactive
4 | C=C1c2cccc(O)c2C(O)=C2C(=O)[C@]3(O)C(O)=C(C(N)=O)C(=O)[C@@H](N(C)C)[C@@H]3[C@@H](O)[C@H]12 | inactive
5 | Clc1cc(Cl)nc(Cl)n1 | inactive
6 | Nc1cccc2c1CN(C1CCC(=O)NC1=O)C2=O (stereo not given) | inactive
7 | O=C1CCCCCCCCCCOCCCCO1 | inactive
8 | CC(C)C=O | inactive
9 | CCC(OCCCOC)OC(C)=O (stereo not given) | inactive
10 | Cc1cc(C)cc(N)c1 | inactive
11 | CC(C)Nc1cccnc1N1CCN(C(=O)c2cc3cc(NS(C)(=O)=O)ccc3[nH]2)CC1 | inactive
12 | C1COC1 | inactive
13 | O=C(O)C[C@H](NC(=O)OCc1ccccc1)C(=O)O | inactive
14 | CC1CC(OC(=O)C(O)c2ccccc2)CC(C)(C)N1C (stereo not given) | inactive
15 | C=C1C[C@@]23CC[C@H]4[C@@](C)(CCC[C@@]4(C)C(=O)O[C@@H]4O[C@H](CO)[C@@H](O)[C@H](O)[C@H]4O)[C@@H]2CC[C@]1(O[C@@H]1O[C@H](CO)[C@@H](O)[C@H](O[C@@H]2O[C@H](CO)[C@@H](O)[C@H](O)[C@H]2O)[C@H]1O[C@@H]1O[C@H](CO)[C@@H](O)[C@H](O)[C@H]1O)C3 | inactive
16 | Cc1c(C)c2c(c(C)c1OC(=O)CCC(=O)OCCO)CC[C@@](C)(CCC[C@H](C)CCC[C@H](C)CCCC(C)C)O2 | 13.3 µM (active)
17 | CCC1NC(=O)c2cc(S(N)(=O)=O)c(Cl)cc2N1 (stereo not given) | inactive
18 | OC(CCN1CCCC1)(c1ccccc1)C1CCCCC1 (stereo not given) | inactive
19 | Cc1cc(C)c(N)cc1C | inactive
20 | O=C1c2ccccc2C(=O)C1c1nc2ccccc2c(Br)c1O | inactive

Row | SMILES | Potency
21 | O=C1Cc2cc(Cl)ccc2N1 | inactive
22 | CC(C)(C)C(=O)C(=O)O | inactive
23 | CC1=C(CC=O)C(C)(C)CCC1 | inactive
24 | Cc1cscn1 | inactive
25 | CC(O)c1ccccc1 (stereo not given) | inactive
26 | CCC=CC#N | inactive
27 | CN1CCCC(CC2c3ccccc3Sc3ccccc32)C1 (stereo not given) | 13.3 µM (active)
28 | CN1C(=O)c2ccccc2C1=O | inactive
29 | CCC(=O)OC | inactive
30 | CN1C(=O)OC(C)(C)C1=O | inactive
31 | O=C(Nc1cccc2c(=O)cc(-c3nn[nH]n3)oc12)c1ccc(OCCCCc2ccccc2)cc1 | inactive
32 | c1cc(N(CC2CO2)CC2CO2)ccc1Cc1ccc(N(CC2CO2)CC2CO2)cc1 (stereo not given) | 27.3 µM (active)
33 | COc1ncnc(NS(=O)(=O)c2ccc(N)cc2)c1OC | inactive
34 | C=C(C)C(=O)OCCOCCOC(=O)C(=C)C | inactive
35 | C[C@H]1C[C@H](O)c2ccsc2S1(=O)=O | inactive
36 | O=Cc1c2ccccc2c(Cl)c2ccccc12 | inactive
37 | O=c1[nH]ncc2ccccc12 | inactive
38 | OC1(c2ccccc2)CCNCC1 | inactive
39 | CCCCCCCCN | inactive
40 | CC(=O)c1cc2ccccc2s1 | inactive
